# Laboratory results reported in PubChem BioAssay (NCATS).
# Inconclusive results are not listed. Unmarked numbers belong to inactive results. Activity calls are given as the source filed them. Calls follow the shape of the full dose curve.
# Target: Vitamin D3 receptor (Homo sapiens) (UniProt P11473)
# Test: qHTS assay for small molecule agonists of vitamin D receptor signaling (AID 588543)
# Details: HEK293T VDR-UAS-bla, beta-lactamase ratio, 16 h; series mostly up to 76.8 µM; activation: at the top concentration
# Text: NIH Chemical Genomics Center [NCGC]
# U.S. Environmental Protection Agency [EPA]
# National Institutes of Environmental Health Sciences [NIEHS]
# National Toxicology Program [NTP]
# The Vitamin D receptor (VDR) is a member of nuclear hormone receptor superfamily and it plays a critical role in calcium homeostasis and bone metabolism. It plays a role in inducing cell differentiation, inhibiting cell growth and in thrombogenicity. So, VDR that mediates these effects represents a pharmacological target in prevention and treatment of hyperproliferative malignancies, such as cancer and psoriasis, cardiovascular, immunological, inflammatory and renal diseases etc.
# NCGC Assay Protocol Summary
# Using a beta-lactamase reporter-gene under control of Vitamin D receptor (VDR) response element, a cell-based assay [GeneBLAzer (VDR -UAS-bla assay developed by Invitrogen] was used to measure VDR ligands signaling. GeneBLAzer VDR -UAS-bla HEK293T cells were used with assay medium containing 2% charcoal-stripped FBS. The assay was performed in clear bottom black Greiner 1536-well plates. 1-alpha,25-Dihydroxy vitaminD3 was used as a positive control in the screen. Library compounds were measured for their ability to stimulate the reporter gene activity. Compounds were screened in a titration series in 1536-well format. The fluorescence intensity (405 nm excitation, 460/530 nm emission) was measured using an EnVision plate reader. Data was normalized relative to 1-alpha,25-Dihydroxy vitaminD3 control (50 nM, 100%) and DMSO only wells (basal, 0%). Concentration-response titration points for each compound were fitted to the Hill equation yielding concentrations of half-maximal stimulation (EC50) and maximal response (efficacy) values.
# qHTS protocol for VDR beta-lactamase assay in agonist mode
# [Step] [Parameter] [Value] [Description]
# 1. Reagent; 6 uL; 2000 cells/well
# 2. Incubation; 37 C for 5 hrs
# 4. Controls (1-alpha,25-Dihydroxy vitaminD3); 23 nL,
# - Final concentrations of 50 nM and 15 nM in two columns
# 5. Incubation; 37 C for 16 hrs
# 6. Detection reagent; 1 uL of CCF4-dye
# 7. Incubation; RT for 2 hrs
# 8. Detection; Fluorescence; Envision plate reader
# Vitamin D3 receptor (Homo sapiens), sequence (P11473 whole entry, looked up): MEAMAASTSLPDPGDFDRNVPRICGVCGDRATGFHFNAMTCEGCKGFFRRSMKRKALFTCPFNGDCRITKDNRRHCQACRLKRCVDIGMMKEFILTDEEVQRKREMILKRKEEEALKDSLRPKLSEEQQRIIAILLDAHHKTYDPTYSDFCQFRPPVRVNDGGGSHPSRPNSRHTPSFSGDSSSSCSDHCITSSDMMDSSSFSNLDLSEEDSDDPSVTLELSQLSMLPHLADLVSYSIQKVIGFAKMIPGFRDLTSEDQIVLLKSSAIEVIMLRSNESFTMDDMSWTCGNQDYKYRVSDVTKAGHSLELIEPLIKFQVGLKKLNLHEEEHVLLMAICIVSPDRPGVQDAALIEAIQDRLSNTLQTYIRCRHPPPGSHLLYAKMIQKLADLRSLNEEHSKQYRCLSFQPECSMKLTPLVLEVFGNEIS
Compound,activation,outcome
CCN(CC)CCOc1ccc(/C(=C(\Cl)c2ccccc2)c2ccccc2)cc1,-10%,–
CCCCCCCCCCCCCCCC[n+]1ccccc1,-2.13%,–
O=C(c1ccccc1)c1ccccc1,–,inactive
CC(C)(C)c1ccc(O)c(O)c1,–,inactive
OCCOCCN1CCN(C(c2ccccc2)c2ccc(Cl)cc2)CC1 (stereo not drawn),-3%,–
CC(C)C(C)(C)C(C)(C)C(C)(C)S,–,inactive
CCCC(=O)c1cc(O)c(O)cc1O,1.64%,–
CN1C(=O)c2ccccc2C1=O,-0.377%,–
O=C(NO)c1ccccc1,-1.21%,–
c1ccc2occc2c1,–,inactive
Nc1cccc2c(N)cccc12,–,inactive
Cc1ncc(CO)c(CO)c1O,-2.1%,–
C1=CC2C3C=CC(C3)C2C1 (stereo not drawn),0.918%,–
COC(=O)c1c(Cl)c(Cl)c(C(=O)OC)c(Cl)c1Cl,2.95%,–
CCCCC(CC)COC(=O)c1ccccc1C(=O)O (stereo not drawn),–,inactive
COc1cc(C=O)ccc1O,–,inactive
Brc1ccccc1-c1ccccc1,3.86%,–
OCc1c[nH]c2ccccc12,-0.0307%,–
CCCCCCCCCCCC[N+](C)(C)Cc1ccccc1,-3.07%,–
O=C(Oc1ccccc1)c1cccc(C(=O)Oc2ccccc2)c1,-5.51%,–
Cc1ccc(O)cc1,-0.237%,–
Nc1ccc(O)cc1,1.98%,–
CC(=O)OC/C=C(C)/C=C/C=C(C)/C=C/C1=C(C)CCCC1(C)C,–,inactive
